Results filed as inconclusive are left out. Where a call stands in place of a potency, no number is given. A number with no mark means an inactive call. Calls of active or inactive are those of the source. Unless noted, the call rests on the fitted dose curve; in most records, active means well fitted curve in the direction sought with a large enough effect in the repeat runs; inconclusive means weak or mixed curves; inactive means no such curve, though single readings can be large; an effect the other way counts as inactive or inconclusive.
Columns and labels:
[1] = target: Retinoic acid receptor RXR-alpha (Homo sapiens) (UniProt P19793); test: qHTS assay to identify small molecule agonists of the RXR signaling pathway (AID 1159527; calls by dose curve; further: nearly all actives have a fitted effect of over 35% in size)
Retinoic acid receptor RXR-alpha (Homo sapiens), sequence (P19793 whole entry, looked up): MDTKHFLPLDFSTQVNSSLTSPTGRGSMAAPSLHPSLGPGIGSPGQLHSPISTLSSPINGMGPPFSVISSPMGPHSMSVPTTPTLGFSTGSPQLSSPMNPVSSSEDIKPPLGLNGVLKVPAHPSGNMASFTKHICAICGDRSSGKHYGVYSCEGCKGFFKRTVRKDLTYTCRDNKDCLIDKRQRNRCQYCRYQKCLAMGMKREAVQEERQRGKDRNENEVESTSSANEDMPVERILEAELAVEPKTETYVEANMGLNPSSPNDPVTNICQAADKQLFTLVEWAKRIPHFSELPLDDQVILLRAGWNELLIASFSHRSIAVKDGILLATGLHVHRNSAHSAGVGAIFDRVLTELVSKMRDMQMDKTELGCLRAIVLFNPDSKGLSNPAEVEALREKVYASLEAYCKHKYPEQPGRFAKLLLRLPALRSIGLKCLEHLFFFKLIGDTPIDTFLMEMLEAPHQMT
Procedure, shortened: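 GeneBLAzer RXR-alpha-UAS-bla HEK 293T cells in 2% charcoal-stripped FBS medium were exposed to compounds for 16 hr at 37 C in agonist mode. Beta-lactamase reporter read as 460/530 nm FRET ratio after 2 hr substrate loading.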

[2] = qHTS assay to identify small molecule agonists of the RXR signaling pathway - cell viability counter screen (AID 1159529); further: series mostly up to about 77 µM; nearly all actives have a fitted effect of over 50% in size
Procedure, shortened: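 RXR-alpha-UAS-bla HEK 293T cells in medium with 2% charcoal-stripped FBS were pre-incubated 5 hr, then compound-treated 16 hr at 37 C. Viability was read by CellTiter-Glo luminescence in the same wells as the beta-lactamase assay, with tetraoctyl ammonium bromide as positive control.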

[3] = qHTS assay to identify small molecule antagonists of the estrogen related receptor (ERR) signaling pathway from Tox21 library - cell viability counter screen (AID 1224834); further: nearly all actives have a fitted effect of over 30% in size
Procedure, shortened: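 ERR reporter cells, 2,000 per well, rested 6 h, then exposed to compound in DMSO for 17.5 hours at 37 C. Viability read as fluorescence after 30 min with CellTiter-Fluor.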

[4] = target: Luciferin 4-monooxygenase (Photinus pyralis) (UniProt P08659); test: qHTS assay to identify small molecule inhibitors of firefly luciferase (AID 1224835); further: series mostly up to about 120 µM; nearly all actives have a fitted effect of over 25% in size
Luciferin 4-monooxygenase (Photinus pyralis), sequence (P08659 whole entry, looked up): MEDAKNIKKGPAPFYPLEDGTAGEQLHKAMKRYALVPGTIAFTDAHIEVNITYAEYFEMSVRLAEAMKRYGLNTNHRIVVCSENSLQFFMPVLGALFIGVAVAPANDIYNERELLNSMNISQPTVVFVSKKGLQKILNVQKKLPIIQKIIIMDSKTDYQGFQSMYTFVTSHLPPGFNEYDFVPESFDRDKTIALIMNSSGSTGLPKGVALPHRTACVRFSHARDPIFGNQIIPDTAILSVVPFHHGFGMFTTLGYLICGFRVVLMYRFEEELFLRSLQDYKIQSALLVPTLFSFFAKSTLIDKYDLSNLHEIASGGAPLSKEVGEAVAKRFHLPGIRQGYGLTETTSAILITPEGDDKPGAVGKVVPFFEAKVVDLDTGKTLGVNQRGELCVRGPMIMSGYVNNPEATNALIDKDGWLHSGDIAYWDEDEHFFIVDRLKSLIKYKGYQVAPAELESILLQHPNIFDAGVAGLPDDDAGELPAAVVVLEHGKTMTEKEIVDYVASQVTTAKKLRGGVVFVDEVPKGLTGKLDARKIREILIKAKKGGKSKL
Procedure, shortened: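 Inhibition of purified Photinus luciferase is measured by luminescence. Substrate levels (D-luciferin, ATP) sit at their KM values. Each compound is tested in a concentration series.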

[5] = qHTS assay to identify small molecule agonists of the constitutive androstane receptor (CAR) signaling pathway - cell viability counter screen (AID 1224836); further: series mostly up to about 92 µM; nearly all actives have a fitted effect of over 45% in size
Procedure, shortened: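 HepG2 cells stably carrying hCAR and a CYP2B6-2.2kb reporter; 15-concentration compounds plus PK11195 (final 0.75 uM), 23 hr at 37 C/5% CO2. Viability read by CellTiter-Fluor fluorescence.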

[6] = qHTS assay to identify small molecule antagonists of the constitutive androstane receptor (CAR) signaling pathway - cell viability counter screen (AID 1224837); further: series mostly up to about 92 µM; nearly all actives have a fitted effect of over 45% in size
Procedure, shortened: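 HepG2 cells stably carrying hCAR and CYP2B6-2.2kb reporter, stimulated with 50 nM CITCO and compounds at 15 concentrations for 23 h at 37 C. Viability measured by CellTiter-Fluor fluorescence.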

[7] = target: Nuclear receptor subfamily 1 group I member 3 (Homo sapiens) (UniProt Q14994); test: qHTS assay to identify small molecule antagonists of the constitutive androstane receptor (CAR) signaling pathway (AID 1224838); further: nearly all actives have a fitted effect of over 40% in size
Nuclear receptor subfamily 1 group I member 3 (Homo sapiens), sequence (Q14994 whole entry, looked up): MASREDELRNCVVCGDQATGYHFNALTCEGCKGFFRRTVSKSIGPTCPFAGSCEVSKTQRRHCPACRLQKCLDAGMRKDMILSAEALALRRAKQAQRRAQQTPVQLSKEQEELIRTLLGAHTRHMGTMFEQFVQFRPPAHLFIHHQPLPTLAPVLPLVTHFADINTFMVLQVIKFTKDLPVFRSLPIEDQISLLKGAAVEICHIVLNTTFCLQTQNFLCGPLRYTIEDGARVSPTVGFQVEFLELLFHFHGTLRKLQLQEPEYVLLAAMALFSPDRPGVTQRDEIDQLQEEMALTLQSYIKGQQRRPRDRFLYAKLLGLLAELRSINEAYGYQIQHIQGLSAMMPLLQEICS
Procedure, shortened: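 HepG2 cells stably carrying hCAR and a CYP2B6-2.2kb luciferase reporter, seeded 4 hrs before compound (15 concentrations). Stimulated with 50 nM CITCO for 24 hr at 37 C. ONE-Glo luminescence read after 30 min at room temperature.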

[8] = target: Nuclear receptor subfamily 1 group I member 3 (Homo sapiens) (UniProt Q14994); test: qHTS assay to identify small molecule agonists of the constitutive androstane receptor (CAR) signaling pathway (AID 1224839); further: nearly all actives have a fitted effect of over 15% in size; further: potency means the concentration at half of the fitted maximal effect
Procedure, shortened: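 HepG2 cells stably co-transfected with hCAR and a CYP2B6-2.2kb luciferase reporter; compounds at 15 concentrations with 0.75 uM PK11195 present. After 24 hr at 37 C, luciferase read by ONE-Glo luminescence.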

[9] = qHTS assay to identify small molecule antagonists of the estrogen related receptor signaling pathway with the pleiotropic PPARgamma coactivator (PGC) from Tox21 10K library - cell viability counter screen (AID 1224840; active means well fitted cell-killing curve with a large enough effect in the repeat runs, not every such curve was filed as active; further: nearly all actives have a fitted effect of over 40% in size)
Procedure, shortened: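 PGC/ERR cells (2,000/well) plated 6 h, then compound-treated for 17.5 h at 37 C. Viability measured by CellTiter-Fluor fluorescence after 30 min at 37 C, multiplexed with the pathway assay.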

[10] = qHTS assay to identify small molecule antagonists of the estrogen related receptor signaling pathway with the pleiotropic PPARgamma coactivator (PGC) from Tox21 10K library (AID 1224841; call rule not given here; further: series mostly up to about 92 µM; actives are mostly falling curves and most rising ones were filed inactive; nearly all actives have a fitted effect of over 50% in size)
Procedure, shortened: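 PGC/ERR cell line, 2,000 cells/well, pre-incubated 6 hours at 37 C, then exposed to compounds for 18 hours at 37 C; luciferase read with One-Glo luminescence after 30 min at room temperature.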

[11] = qHTS assay to identify small molecule antagonists of the retinoic acid receptor (RAR) signaling pathway (AID 1159552; further: nearly all actives have a fitted effect of over 50% in size)
Procedure, shortened: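 Retinol signaling pathway inhibitors screened in C3RL4 RARE-luciferase reporter cells seeded overnight at 37 C, then compounds added with 1 uM (final) retinol as pathway substrate. After 6 hr at 37 C, luciferase luminescence read after 30 min at room temperature.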

[12] = qHTS assay to identify small molecule agonists of the estrogen related receptor signaling pathway with the pleiotropic PPARgamma coactivator (PGC) from Tox21 10K library (AID 1224842); further: nearly all actives have a fitted effect of over 15% in size
Procedure, shortened: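 Luminescence from One-Glo (30 min, room temperature) measured after PGC/ERR cells had 18 h at 37 C with pinned compound (23 nL in DMSO). Cells had been seeded at 2,000 per well and pre-incubated 6 h.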

[13] = target: Thyrotropin receptor (Homo sapiens) (UniProt P16473); test: qHTS assay to identify small molecule agonists of the thyroid stimulating hormone receptor (TSHR) signaling pathway (AID 1224843; calls by dose curve; further: nearly all actives have a fitted effect of over 45% in size; further: potency means the concentration at half of the fitted maximal effect)
Thyrotropin receptor (Homo sapiens), sequence (P16473 whole entry, looked up): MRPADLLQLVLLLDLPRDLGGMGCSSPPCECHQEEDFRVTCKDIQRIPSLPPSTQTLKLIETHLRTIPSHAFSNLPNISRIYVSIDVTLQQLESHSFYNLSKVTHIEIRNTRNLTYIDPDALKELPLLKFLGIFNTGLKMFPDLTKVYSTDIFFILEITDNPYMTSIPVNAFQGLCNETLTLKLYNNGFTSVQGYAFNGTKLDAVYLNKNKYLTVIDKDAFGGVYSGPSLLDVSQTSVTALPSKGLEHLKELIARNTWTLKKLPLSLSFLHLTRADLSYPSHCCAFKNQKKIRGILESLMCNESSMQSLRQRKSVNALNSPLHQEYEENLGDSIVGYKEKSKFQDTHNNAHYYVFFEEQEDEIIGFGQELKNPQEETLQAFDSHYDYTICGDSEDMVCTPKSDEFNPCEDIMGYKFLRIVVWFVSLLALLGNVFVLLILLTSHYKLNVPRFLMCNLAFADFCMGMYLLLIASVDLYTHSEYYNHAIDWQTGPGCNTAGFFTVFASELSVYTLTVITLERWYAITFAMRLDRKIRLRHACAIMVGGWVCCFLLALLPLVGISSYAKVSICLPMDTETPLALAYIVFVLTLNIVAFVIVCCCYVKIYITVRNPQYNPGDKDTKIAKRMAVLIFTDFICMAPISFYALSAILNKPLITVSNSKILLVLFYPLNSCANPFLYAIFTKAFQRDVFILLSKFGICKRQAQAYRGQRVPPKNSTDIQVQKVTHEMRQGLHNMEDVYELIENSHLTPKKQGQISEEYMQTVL
Procedure, shortened: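 HEK293 cells stably bearing the thyrotropin receptor were plated at 800 cells/well and challenged with compound (30 min, RT). Accumulated cAMP was quantified via cAMP-d2 competing for cryptate-tagged antibody.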

[14] = qHTS assay to identify small molecule agonists of the retinoic acid receptor (RAR) signaling pathway (AID 1159553)
Procedure, shortened: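 C3RL4 RARE-luciferase cells were seeded at 1,000/well and grown overnight at 37 C, then exposed to compounds for 6 hr at 37 C, 5% CO2. Luciferase reagent was added and luminescence was read after 30 min at room temperature.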

[15] = qHTS assay to identify small molecule antagonists of the estrogen related receptor (ERR) signaling pathway - cell viability counter screen (AID 1224818); further: series mostly up to about 46 µM
Procedure, shortened: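 ERR cells, 2,000 per well, compound added after 6 h and incubated 17.5 h at 37 C. Viability read by CellTiter-Fluor fluorescence after a further 30 min at 37 C.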

[16] = qHTS assay to identify small molecule antagonists of the estrogen related receptor (ERR) signaling pathway (AID 1224819;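 further: luminescence from an ERR-driven luciferase reporter measured with One-Glo reagent; series mostly up to about 46 µM; nearly all actives have a fitted effect of over 50% in size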)
Procedure, shortened: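 ERR reporter cell line (NTP) plated at 2,000 cells/well, settled 6 h at 37C/5% CO2, then exposed to LOPAC compounds for 18 h at 37C. One-Glo luciferase luminescence read after 30 min at room temperature.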

[17] = qHTS assay to identify small molecule agonists of the estrogen related receptor (ERR) signaling pathway (AID 1224820)
Procedure, shortened: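 ERR reporter cells (NTP line) plated 2,000/well, incubated 6 h at 37 C/5% CO2, then pinned with compounds in DMSO and held 18 h at 37 C. One-Glo added; luminescence read after 30 min at room temperature.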

[18] = test system: estrogen-related receptor alpha (ERRalpha) with PGC-1alpha coactivator, human; test: qHTS assay to identify small molecule antagonists of the estrogen related receptor signaling pathway with the pleiotropic PPARgamma coactivator (PGC) (AID 1224821; calls by dose curve)
Procedure, shortened: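 Cells engineered for PGC/ERR signalling (line from NTP) were plated 6 h at 37 C/5% CO2, then exposed to DMSO-dissolved compound for 18 h at 37 C. Luciferase activity was read by One-Glo luminescence after 30 min at room temperature.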

[19] = qHTS assay to identify small molecule antagonists of the estrogen related receptor signaling pathway with the pleiotropic PPARgamma coactivator (PGC) cell viability counter screen (AID 1224822; further: series mostly up to about 46 µM)
Procedure, shortened: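 PGC/ERR cells rested 6 h, then compound-treated 17.5 h at 37 C. CellTiter-Fluor added for 30 min at 37 C, viability measured by fluorescence intensity.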

Row | Structure (SMILES) | Potency [1] | outcome [2] | Potency [3] | Potency [4] | Potency [5] | Potency [6] | outcome [7] | Potency [8] | outcome [9] | Potency [10] | outcome [11] | outcome [12] | Potency [13] | Potency [14] | outcome [15] | outcome [16] | outcome [17] | outcome [18] | outcome [19]
1 | OCCC(F)(F)C(F)(F)C(F)(F)C(F)(F)C(F)(F)C(F)(F)C(F)(F)C(F)(F)F | inactive | inactive | inactive | inactive | inactive | inactive | inactive | inactive | inactive | inactive | – | – | – | – | – | – | – | – | –
2 | CC(C)(C)c1cc(CCC(=O)NN)cc(C(C)(C)C)c1O | inactive | inactive | inactive | inactive | inactive | inactive | inactive | 30.6 µM (active) | inactive | inactive | inactive | inactive | inactive | – | – | – | – | – | –
3 | CC1=CCC(C(C)C)=CC1 | inactive | inactive | inactive | inactive | inactive | inactive | inactive | inactive | inactive | – | – | – | – | – | – | – | – | – | –
4 | O=C(O)C(=O)Cc1ccccc1 | inactive | inactive | inactive | – | inactive | inactive | inactive | inactive | inactive | – | inactive | – | 30.6 µM (active) | – | – | – | – | – | –
5 | CC(C(=O)O)c1ccc2c(c1)CC(=O)c1ccccc1S2 (stereo unspecified) | inactive | inactive | inactive | inactive | inactive | inactive | inactive | – | inactive | inactive | – | inactive | inactive | – | – | – | – | – | –
6 | COc1ccc(-c2cc(=O)c3c(O)cc(O[C@@H]4O[C@H](CO[C@@H]5O[C@@H](C)[C@H](O)[C@@H](O)[C@H]5O)[C@@H](O)[C@H](O)[C@H]4O)cc3o2)cc1O | inactive | inactive | – | – | inactive | inactive | – | – | inactive | inactive | inactive | inactive | – | inactive | – | – | – | – | –
7 | CC[C@H](C)C(=O)O[C@H]1C[C@H](O)C=C2C=C[C@H](C)[C@H](CC[C@@H](O)C[C@@H](O)CC(=O)O)[C@H]21 | inactive | inactive | inactive | inactive | inactive | inactive | – | – | inactive | – | inactive | – | – | – | – | – | – | – | –
8 | CC1(CO)CN(c2ccccc2)NC1=O (stereo unspecified) | inactive | inactive | – | inactive | inactive | inactive | inactive | – | inactive | – | inactive | – | inactive | inactive | – | – | – | – | –
9 | Cc1cccc(C)c1NC(=O)c1ccccc1C(=O)O | inactive | inactive | inactive | inactive | inactive | inactive | inactive | inactive | inactive | inactive | – | inactive | inactive | – | – | – | – | – | –
10 | CC(=O)N[C@@H](CCC(=O)O)C(=O)O | inactive | inactive | inactive | inactive | – | inactive | inactive | – | inactive | inactive | – | inactive | inactive | – | – | – | – | – | –
11 | OC[C@H](Cc1cccc(O)c1)[C@H](CO)Cc1cccc(O)c1 | inactive | inactive | inactive | – | – | inactive | inactive | inactive | inactive | inactive | inactive | inactive | – | – | – | – | – | – | –
12 | CC(=O)CCCCn1c(=O)c2c(ncn2C)n(C)c1=O | inactive | inactive | inactive | inactive | inactive | inactive | – | – | inactive | inactive | – | inactive | inactive | – | inactive | inactive | inactive | inactive | inactive
13 | CN(C)c1ccc(C=O)cc1 | inactive | inactive | – | inactive | inactive | inactive | inactive | inactive | inactive | inactive | – | inactive | inactive | – | – | – | – | – | –
14 | COC(=O)CCc1ccc(OCC(O)CNC(C)C)cc1 (stereo unspecified) | inactive | inactive | inactive | inactive | – | inactive | inactive | inactive | inactive | inactive | – | inactive | inactive | – | – | – | – | – | –
15 | CN=C(NC#N)Nc1ccc(C2=NNC(=O)CC2C)cc1 (stereo unspecified) | inactive | inactive | – | inactive | – | inactive | inactive | inactive | inactive | inactive | – | inactive | – | – | – | – | – | – | –
16 | C[C@H](CCC(=O)O)[C@H]1CC[C@H]2[C@@H]3C(=O)C[C@@H]4CC(=O)CC[C@]4(C)[C@H]3CC(=O)[C@]12C | inactive | inactive | inactive | inactive | inactive | inactive | inactive | inactive | inactive | inactive | – | inactive | inactive | – | – | – | – | – | –
17 | CNS(=O)(=O)CCc1ccc2[nH]cc(C3CCN(C)CC3)c2c1 | inactive | inactive | inactive | inactive | inactive | inactive | inactive | – | inactive | – | – | – | inactive | – | inactive | – | – | – | inactive

Reference: PubChem BioAssay (Tox21)
